High-throughput results as filed in PubChem BioAssay.
15-hLO inh = qHTS Assay for Inhibitors of 15-hLO (15-human lipoxygenase); Polyunsaturated fatty acid lipoxygenase ALOX15 (Homo sapiens), P16050; purified 15hLO-1, xylenol orange hydroperoxide absorbance; Potency, µM (titrated, usually from 57.1 µM), for the others: at the top dose activity change, negative = inhibition, most hits filed as inhibitors; 1.4% of 74,000 active; AID 887, 2007; further: nearly all actives have a fitted effect of over 55% in size
Target sequence (P16050 whole entry, looked up): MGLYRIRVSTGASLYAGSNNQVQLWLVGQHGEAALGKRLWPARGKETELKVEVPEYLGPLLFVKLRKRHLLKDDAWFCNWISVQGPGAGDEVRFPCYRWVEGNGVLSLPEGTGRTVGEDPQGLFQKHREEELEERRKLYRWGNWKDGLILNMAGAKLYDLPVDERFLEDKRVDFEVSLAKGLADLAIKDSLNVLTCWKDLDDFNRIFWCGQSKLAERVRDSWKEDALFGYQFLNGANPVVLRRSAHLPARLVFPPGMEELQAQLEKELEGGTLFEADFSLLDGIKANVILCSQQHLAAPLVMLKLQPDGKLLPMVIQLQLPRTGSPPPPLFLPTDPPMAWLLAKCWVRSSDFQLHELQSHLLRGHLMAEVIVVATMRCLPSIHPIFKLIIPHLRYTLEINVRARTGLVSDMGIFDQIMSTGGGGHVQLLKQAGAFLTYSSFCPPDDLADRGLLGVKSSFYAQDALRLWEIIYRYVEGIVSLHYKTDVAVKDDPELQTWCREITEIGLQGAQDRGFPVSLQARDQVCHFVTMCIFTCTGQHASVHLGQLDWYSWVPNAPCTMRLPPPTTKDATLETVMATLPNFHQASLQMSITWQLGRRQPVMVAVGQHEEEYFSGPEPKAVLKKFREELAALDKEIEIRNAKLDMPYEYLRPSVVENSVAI
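Quantitative HTS in 25 mM Hepes pH 7.5 containing 0.01% Triton X-100: human 15hLO-1 at 40 nM, arachidonic acid at 50 uM, 6 min turnover. Product quantified via ferrous oxidation/xylenol orange, 573:405 nm absorbance ratio.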
ERK AVP block = qHTS Assay for Inhibitors of the ERK Signaling Pathway using a Homogeneous Screening Assay; HEK293-V1b, vasopressin-stimulated pERK AlphaScreen; Potency, µM (doses to about 57.5 µM), for the others: at the top dose activity, negative = inhibition, hits mostly inhibitors; 0.99% of 72,000 active; AID 995, 2007; further: nearly all actives have a fitted effect of over 55% in size
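Phosphorylated ERK1/2 detected via AlphaScreen bead proximity in lysates of V1b-expressing HEK293 cells given 25 nM vasopressin for 5 min after 30 min compound exposure (37 °C). AC50 from Hill equation; basal DMSO 0%, vasopressin 100%.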
PK Bst = Pyruvate Kinase. Potency, µM. 1.2% of 51,000 active. AID 361, 2006. purified pyruvate kinase, luminescence ATP production; ribose 5-phosphate activator present at AC10; in the data active means potency below about 11 µM; inconclusive means mostly about 12 µM to 25 µM;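 the screen sought inhibitors and activators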;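 further: scaled between full activation by ribose 5 phosphate and full inhibition by luteolin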
HSD17B inhib = qHTS Assay for Inhibitors of HSD17B4, hydroxysteroid (17-beta) dehydrogenase 4; AID 893, 2007; Potency, µM (series often up to 57.1 µM), for inactives: at the top dose activity change, negative = inhibition, actives largely listed as inhibitors; 7.6% of 75,000 active; recombinant HSD17B10, NADH fluorescence kinetic; 3-hydroxyacyl-CoA dehydrogenase type-2 (Homo sapiens), Q99714;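 further: the protocol describes HADH2 (HSD17B10) and not the HSD17B4 of the title; nearly all actives have a fitted effect of over 70% in size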
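20 nM HADH2, pH 9.0 Tris/Tween; cpd preinc 15 min RT; start w/ 1 mM NAD+ + 90 uM b-hydroxybutyryl-CoA; kinetic fluor ex360/em450 q30s x 4 min; delta last-first.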
FLuc inh = qHTS Assay for Inhibitors of Firefly Luciferase | purified firefly luciferase, luminescence, 8 min | Potency, µM (doses to about 57.1 µM), without a hit: top-dose activity change, negative = inhibition, most hits filed as inhibitors | 2.2% of 72,000 active | AID 411, 2009; further: nearly all actives have a fitted effect of over 40% in size
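Titration-based qHTS; buffer 50 mM imidazole pH 7.2, 50 mM KCl, 7 mM MgCl2, 10 uM ATP, 0.01% Tween 20, 0.05% BSA; luciferase/luciferin detector mix added after compound; 8 min, ambient; luminescence.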
HADH2 inh = qHTS Assay for Inhibitors of HADH2 (Hydroxyacyl-Coenzyme A Dehydrogenase, Type II). recombinant HADH2, NADH fluorescence, beta-hydroxybutyryl-CoA. Potency, µM (doses to about 57.1 µM), without a hit: top-dose activity change, negative = inhibition, usual class: inhibitors. 3.4% of 73,000 active. AID 886, 2007; further: nearly all actives have a fitted effect of over 60% in size
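Read-out: 360 nm excitation, 450 nm emission, kinetic over 4 min. Conditions: His-tagged human HADH2 20 nM, pH 9.0 Tris with Tween-20, 1 mM NAD+, 90 uM beta-hydroxybutyryl-CoA.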
Active calls of the source: *; i = inactive; ? = inconclusive; . = no result shown; ! = a repeat was not active; [ ] = remark or other dose. A selection: hits, their analogues and other compounds. The true share with any hit is near 11%. Unless noted, the call rests on the fitted dose curve; in most records, active means well fitted curve in the direction sought with a large enough effect; inconclusive means small, poorly fitted or top-dose-only effect, or another doubt; inactive means no such curve, though single readings can be large; an effect the other way counts as inactive or inconclusive. Unless noted, on the % scale 0 is the no-effect control and ±100 the full control effect; potency means the concentration at half of the fitted maximal effect.

SMILES	15-hLO inh	ERK AVP block	PK Bst	HSD17B inhib	FLuc inh	HADH2 inh
Cc1cc(C)n(-c2nc(SCC(=O)Nc3nccs3)c3c4c(sc3n2)COC(C)(C)C4)n1	14.6%	5.9%	>57	5.5%	0.2%	-17.8%
C=CC[C@@H]1C=C[C@H](O/N=C(\C)CCN2CCCc3nc(C)c(C)cc32)[C@H](CO)O1	-9.1%[11.4 µM]	27.3%[11.5 µM]	.	?	-1.4%[11.4 µM]	-11.0%[11.4 µM]
Cc1cccc(N2CCN(CC(=O)NCC3CCCCC3)CC2)c1C	?	25.1µM*	>57	-2.8%	1.2%	6.3%
CCN(CCO)c1ccc(-n2c(N)c(C(=O)OC)c3nc4ccccc4nc32)cc1	-22.0%	13.2%	>57	-12.6%	-5.2%	-1.8%
Cc1cc(N2CCN(C(=O)c3ccco3)CC2)n2nc(C)c(-c3ccccc3)c2n1	-0.4%	-1.5%	>57	25.1µM*	6.3%	215.2%
O=C(C1CCN(S(=O)(=O)c2cccc3cccnc23)CC1)N1CC=C(c2ccccc2)CC1	?	25.1µM*	.	-8.7%	0.5%	-3.0%
CN1CCc2cccc3c2C1Cc1ccc(O)c(O)c1-3 (configuration not stated)	?	-10.9%	.	20µM*	.	.
COCCn1c(Sc2ccccc2)nc2c1c(=O)[nH]c(=O)n2C	-7.3%	?	>57	20.8%	0.1%	4.6%
Cc1cc(NS(=O)(=O)c2ccc(NC(=O)Cc3cccs3)cc2)no1	3.8%	-21.9%	>57	-6.1%	0.6%	-13.7%
O=C(Cc1cccs1)Nc1nc(-c2ccccc2)cs1	-22.7%	10µM*	.	-28.1%	-11.3%	-7.4%
CC(C)OC(=O)c1c(N)sc2c1CCCC2	?	-13.2%	>57	-14.4%	-1.7%	7.94µM*
CCOC(=O)c1cnn2c(C(F)(F)F)cc(-c3ccco3)nc12	0.6%	4.0%	>57	31.6µM*	-0.5%	-20.5%
C[C@]12CC[C@@H]3c4ccc(O)cc4CC[C@H]3[C@@H]1CCC2=O	-4.9%	0.3%	>25.6	12.0%	-0.9%[25.5 µM]	?
CC(=O)c1nc2ccccc2n1S(=O)(=O)c1ccc(Cl)cc1	-16.1%	-18.7%	>57	31.6µM*	1.4%	?
N#CCCn1c(=O)c(-c2ccccc2)nc2cnc(OCc3ccccc3)nc21	-0.7%	-9.0%	.	31.6µM*	0.9%[11.4 µM]	16.0%
O=C1c2ccccc2NC(c2cccc(F)c2)N1Cc1ccco1 (configuration not stated)	-6.7%	-23.8%	>57	25.1µM*	1.1%	12.6µM*
COc1ccc(-c2ccc(C(=S)N3CCN(C(C)=O)CC3)o2)cc1	-26.3%	-14.4%	i	31.6µM*	-22.6%	2µM*
OC(COc1ccc2cc(Br)ccc2c1)CN1CCCC1 (configuration not stated)	-9.4%	-18.6%	.	5.2%	?	4.9%
COC(=O)C1=C(C)N(Cc2ccccc2)C2=C(C(C)=O)C[C@@](O)(C(=O)OC)C(=O)N2C1c1ccccc1 (some centres not stated)	-0.7%[11.4 µM]	-9.0%[11.5 µM]	.	2.4%[11.4 µM]	.	-9.0%[11.4 µM]
COc1cc(C(=O)NCc2cn3ccccc3n2)cc(OC)c1OC	-6.3%	-8.0%	>57	-20.7%	0.5%	4.2%
Nc1ccccc1S[C@@H](C[N+](=O)[O-])c1ccc2c(c1)OCO2	2.51µM*	?	.	?	-8.0%[11.4 µM]	?
CN(C)c1ccc(C2=NOC(CN3C(=O)c4ccccc4S3(=O)=O)C2)cc1 (configuration not stated)	1.3%	?	.	41.7%	15.8µM*	19.0%
CCOC(=O)C1CCN(c2nc3ccccc3nc2C(C#N)C(=O)OCCOC)CC1 (configuration not stated)	.	.	2.28*	.	0.2%[25.5 µM]	.
C=CC[C@@H]1C=C[C@@H](O/N=C(/C)CCC(=O)OC[C@@H]2O[C@H](c3ccccc3)C=C[C@@H]2Oc2ccc(OC)cc2)[C@@H](CO)O1	0.0%[11.4 µM]	15.7%[11.5 µM]	.	0.1%[11.4 µM]	1.7%[11.4 µM]	-2.0%[11.4 µM]
COc1cc(-c2nnc3sc(-c4ccco4)nn23)cc(OC)c1OC	-3.1%	-19.3%	.	1.6%	1.5%	-28.0%
SMILES	15-hLO inh	ERK AVP block	PK Bst	HSD17B inhib	FLuc inh	HADH2 inh
N#Cc1nc(Cc2ccccc2)oc1N1CCC(Cc2ccccc2)CC1	-7.0%	-24.8%	>57	1.6%	0.8%	10.4%
CCn1c(CNc2nc(-c3ccccc3)cs2)nnc1SCC(=O)NCc1ccco1	-8.8%	2.8%	>57	-11.3%	4.1%	-22.3%
O=C1c2ccccc2C(=O)c2c1ccc(O)c2O	10µM*	?	.	31.6µM*	.	.
COc1ccc(/C=C\C(=O)Nc2ccccc2C(=O)O)cc1OC	-23.0%[25.6 µM]	15.6%	.	-28.2%	31.6µM*!	?
COc1cc(NC(=O)c2cc3nc(C)cc(C)n3n2)c(OC)cc1Cl	1.6%	?	.	25.1µM*	-10.8%	-16.5%
COc1ccc(-c2nn3c(-c4ccco4)nnc3s2)cc1OC	-14.2%	25.1µM*	i	-11.3%	-4.8%	-3.4%
COc1ccccc1-c1cc(C2CC2)nc(N)c1C#N	-7.2%	-9.8%	.	31.6µM*	-1.5%	?
C=CCc1cccc(C2NC(C(=O)O)CCC2C)c1 (configuration not stated)	4.6%[11.4 µM]	9.9%[11.5 µM]	.	1.3%[11.4 µM]	.	4.3%[11.4 µM]
O=c1cc(CF)[nH]c(=S)[nH]1	3.5%[11.4 µM]	-0.3%[11.5 µM]	.	1.9%[11.4 µM]	1.9%[11.4 µM]	5.3%[11.4 µM]
CN1CCN(c2ncc3nc(-c4ccccc4)c(=O)n(CCc4ccccc4)c3n2)CC1	?	-7.0%	.	20µM*	0.2%[11.4 µM]	20.1%
C[C@H](N)C1CCC(C(=O)Nc2ccncc2)CC1 (some centres not stated)	-2.4%	-12.1%	.	2.9%	-2.9%	-10.1%
O=C(O)[C@H]1[C@H](C(=O)O)[C@H](C(=O)O)C[C@@H]1C(=O)O	4.0%[11.4 µM]	-5.7%[11.5 µM]	.	-6.6%[11.4 µM]	1.5%[11.4 µM]	6.2%[11.4 µM]
N#CCCCSc1nnc(CSc2nc3ccccc3s2)n1-c1ccccc1	-11.2%	25.1µM*	?	-18.2%	-1.0%	0.9%
CCc1cc(=O)oc2cc(C)cc(O)c12	-8.4%	25.1µM*	.	-5.2%	-1.7%	0.6%
CCS(=O)(=O)N1CCN(c2cccc(C)c2C)CC1	4.4%[11.4 µM]	?	.	2.9%	1.7%	2.0%[11.4 µM]
COC(=O)[C@@H]1C[C@H]2CC[C@H](O)C[C@H]2N1Cc1ccc(N2CCOCC2)cc1	.	9.6%	.	2.8%	.	.
CC(=O)NCCNc1nc(-c2cccc(C#N)c2)nc2ccccc12	4.7%	-20.3%	.	-10.2%	0.9%[2.29 µM]	6.3%
c1csc(-c2nn3c(-c4ccncc4)nnc3s2)c1	10.5%	-10.3%	.	-2.4%	-0.4%	7.1%
CCC(CC)(CC(=O)Nc1cccc(/C=C/c2nc(C3CCC3)cs2)c1)C(=O)O	-7.0%	-23.9%	.	25.1µM*	.	12.6µM*
C/C(=C\C(=O)c1ccc(C)o1)Nc1ccc2c(c1)OCO2	-14.1%	?	.	-10.5%	-15.4%	-6.8%
CCOC(=O)C1=C(C)NC2=C(C(=O)CCC2)C1c1cccnc1 (configuration not stated)	6.5%	-7.7%	>57	31.6µM*	-2.2%	?
